# Measured values from PubChem BioAssay (NCI).
# About 79,000 compounds went through this panel and 15% of them were active in at least one assay; those are over-represented in the sample as a whole. A number with no mark means an inactive call. Active and inactive are the calls of the source. Rule as the data show it: active = growth inhibition above about 70%; inactive = the rest.
# Assay: NCI Yeast Anticancer Drug Screen. Data for the rad50 strain (AID 155);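 also: 0% = growth of vehicle-only cultures of the same strain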
# Settings: S. cerevisiae rad50 strain growth inhibition; at 50.0 µM; stronger effect = higher value
# Procedure, shortened: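 Yeast carrying a defined DNA repair defect were exposed to test compounds, and growth was compared with vehicle-treated controls to give percent inhibition.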
row,Compound,growth inhibition
1,Cc1cc(O)c(C(=O)/C=C/c2cccnc2)c(=O)[nH]1,68.9%
2,Oc1ccccc1C(=NNc1ccccc1)c1ccccc1O,94.8% (active)
3,Cn1c(=S)c2[nH]c(SCCN3CCCCC3)nc2n(C)c1=O,97.2% (active)
4,Cc1cc(=O)n(-c2cc3cccccc-3n2)[nH]1,96.8% (active)
5,CC(=O)OCC1OC(n2c(O)c(N=NC(N)=S)c3ccc([N+](=O)[O-])cc32)C(OC(C)=O)C1OC(C)=O (stereo unspecified),96.5% (active)
6,COC(=O)NNc1c([N+](=O)[O-])cnn(-c2ccccc2)c1=O,14.9%
7,CC(=O)N(C1=C(Cl)C(=O)c2ccccc2C1=O)c1ccc(F)cc1,98.8% (active)
8,COC(=O)CC1c2cc(OC)c3cccc(OC)c3c2CCC1(C)C(=O)OC (stereo unspecified),45.8%
9,CC[n+]1c(/C=C/c2ccc(N(C)C)cc2)ccc2ccccc21,99% (active)
10,COc1ccc(SC2=C(N(C)C)C(=O)c3ccccc3C2=O)cc1,88.2% (active)
11,C1=C(c2ccccc2)C(=Nc2ccccc2)SC1=Nc1ccccc1,99% (active)
12,Cc1c(O)c(Br)c(Br)c(Br)c1Br,95.5% (active)
13,CC1(C)OC(C(COC(=O)c2ccc([N+](=O)[O-])cc2)OS(=O)(=O)c2ccc([N+](=O)[O-])cc2)C(C(SCc2ccccc2)SCc2ccccc2)O1 (stereo unspecified),43.6%
14,Cc1cccc(Cc2ccc(Cl)cc2)c1O,99.3% (active)
15,C=C(CN(C)C)C(=O)c1ccccc1[N+](=O)[O-],8.5%
16,CCCCN(CCCC)CC(O)c1cc(-c2ccc(Cl)cc2)nc2c(C)cccc12 (stereo unspecified),98% (active)
